Results as given in PubChem BioAssay (EPA / NIEHS).
Calls of active or inactive are those of the source. The calls were made as follows: active = hit-call score of the fitted dose curve at least 0.9, where 1 is the maximum; inactive = score below 0.9.

How the values were obtained:
Settings in all cases: mRNA level, 48 h; actives raise or lower the signal
CYP2E1 (gene 1571) = experiment: LTEA_HepaRG_CYP2E1: Life Technologies and Expression Analysis (LTEA) Assay for CYP2E1 using HepaRG (AID 2283485)
Method in brief: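 CYP2E1 transcript measured by Fluidigm qRT-PCR against three housekeeping genes in human HepaRG cells treated 48 h (top 100 uM, half-log steps, 0.5% DMSO vehicle). Gain or loss fitted relative to DMSO baseline.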

CYP4A11 (gene 1579) = experiment: LTEA_HepaRG_CYP4A11: Life Technologies and Expression Analysis (LTEA) Assay for CYP4A11 using HepaRG (AID 2283486)
Method in brief: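 HepaRG, 48 h chem exposure, 8 conc (100 uM top, half-log), 0.5% DMSO vehicle; qRT-PCR readout, housekeeping-gene normalized; bidirectional curve fit vs DMSO baseline.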

[1] = read-out: Cytochrome P450 3A4 (Homo sapiens) (UniProt P08684); experiment: LTEA_HepaRG_CYP3A4: Life Technologies and Expression Analysis (LTEA) Assay for CYP3A4 using HepaRG (AID 2283487)
Method in brief: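 Differentiated HepaRG cells in serum-free induction medium exposed in duplicate for 48 h to 8 half-log concentrations up to 100 uM in 0.5% DMSO. CYP3A4 mRNA measured by qRT-PCR normalized to ACTB, GAPDH and POLR2A; bidirectional fit versus DMSO.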

[2] = read-out: DNA damage-inducible transcript 3 (DDIT3), DDIT3 (gene 1649); experiment: LTEA_HepaRG_DDIT3: Life Technologies and Expression Analysis (LTEA) Assay for DNA damage-inducible transcript 3 (DDIT3) using HepaRG (AID 2283488)
Method in brief: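 DDIT3 transcript was quantified by qRT-PCR with ACTB/GAPDH/POLR2A normalization after 48 h chemical treatment of differentiated HepaRG cells in 0.5% DMSO. Dosing was eight-point, half-log, top 100 uM, duplicate wells. Curves fitted bidirectionally versus DMSO.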

[3] = read-out: Pro-epidermal growth factor (Homo sapiens) (UniProt P01133); experiment: LTEA_HepaRG_EGF: Life Technologies and Expression Analysis (LTEA) Assay for Epidermal growth factor (EGF) using HepaRG (AID 2283489)
Method in brief: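 HepaRG, 48 h dosing, 100 uM top, half-log x8, 0.5% DMSO. Readout: TaqMan qRT-PCR (Fluidigm array), housekeeping-normalized. Gain or loss of signal fit vs DMSO.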

[4] = read-out: Early growth response protein 1 (EGR1) transcription factor, EGR1 (gene 1958); experiment: LTEA_HepaRG_EGR1: Life Technologies and Expression Analysis (LTEA) Assay for Early growth response protein 1 (EGR1) transcription factor using HepaRG (AID 2283490)
Method in brief: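 EGR1 transcript levels quantified by qRT-PCR (Fluidigm arrays) against three housekeeping genes after 48 h chemical exposure of HepaRG cells. Eight-point half-log series topping at 100 uM, 0.5% DMSO vehicle, analyzed for gain or loss.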

[5] = read-out: Ezrin (EZR), EZR (gene 7430); experiment: LTEA_HepaRG_EZR: Life Technologies and Expression Analysis (LTEA) Assay for Ezrin (EZR) using HepaRG (AID 2283491)
Method in brief: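 Differentiated human HepaRG cells, 48 h after plating, were exposed in serum-free induction medium for 48 hours to eight half-log concentrations up to 100 uM in 0.5% DMSO. EZR mRNA was measured by TaqMan qRT-PCR, normalized to ACTB, GAPDH and POLR2A, and fitted bidirectionally against DMSO.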

[6] = read-out: Cytochrome P450 3A7 (Homo sapiens) (UniProt P24462); experiment: LTEA_HepaRG_CYP3A7: Life Technologies and Expression Analysis (LTEA) Assay for CYP3A7 using HepaRG (AID 2283492)
Method in brief: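 Human HepaRG liver cells, 48 h post-plating, switched to serum-free induction medium and exposed in duplicate for 48 h. Dosing: 100 uM top, half-log dilutions, 8 points, 0.5% DMSO vehicle. Read-out: CYP3A7 mRNA, gain or loss fitted against DMSO baseline.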

CYP3A5 (gene 1577) = experiment: LTEA_HepaRG_CYP3A5: Life Technologies and Expression Analysis (LTEA) Assay for CYP3A5 using HepaRG (AID 2283493)
Method in brief: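 mRNA levels were quantified by qRT-PCR on Fluidigm arrays and normalized to three housekeeping genes. Differentiated HepaRG cells received 48 h exposure (top 100 uM, half-log steps, 0.5% DMSO vehicle, duplicate); bidirectional fitting versus DMSO.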

[7] = read-out: Fatty Acid-Binding Protein 1 (FABP1), FABP1 (gene 2168); experiment: LTEA_HepaRG_FABP1: Life Technologies and Expression Analysis (LTEA) Assay for Fatty Acid-Binding Protein 1 (FABP1) using HepaRG (AID 2283494)
Method in brief: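 FABP1 expression by TaqMan qRT-PCR, normalised to three housekeeping genes, in HepaRG cells after 48 h chemical treatment. Eight-point half-log series topping at 100 uM in 0.5% DMSO, duplicates; gain or loss fitted relative to vehicle.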

[8] = read-out: Cytochrome P450 4A22 (Homo sapiens) (UniProt Q5TCH4); experiment: LTEA_HepaRG_CYP4A22: Life Technologies and Expression Analysis (LTEA) Assay for Cytochrome P450 4A22 (CYP4A22) using HepaRG (AID 2283495)
Method in brief: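 Readout is CYP4A22 transcript induction or loss, quantified by qRT-PCR and normalized to ACTB, GAPDH and POLR2A. Human HepaRG cells receive test chemicals for 48 h at eight half-log concentrations from 100 uM in 0.5% DMSO.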

[9] = read-out: Cytochrome P450 7A1 (Homo sapiens) (UniProt P22680); experiment: LTEA_HepaRG_CYP7A1: Life Technologies and Expression Analysis (LTEA) Assay for Cytochrome P450 7A1 (CYP7A1) using HepaRG (AID 2283496)
Method in brief: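 HepaRG, 48 h exposure, 8-pt half-log series from 100 uM, 0.5% DMSO vehicle, duplicates. Readout: TaqMan qRT-PCR mRNA vs three housekeeping genes; bidirectional curve fit against DMSO baseline.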

[10] = read-out: Glutathione S-Transferase (GSTA2), GSTA2 (gene 2939); experiment: LTEA_HepaRG_GSTA2: Life Technologies and Expression Analysis (LTEA) Assay for Glutathione S-Transferase (GSTA2) using HepaRG (AID 2283497)
Method in brief: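 GSTA2 transcript levels came from Fluidigm TaqMan qRT-PCR normalized to three housekeeping genes, fitted in both directions against DMSO. HepaRG cultures received chemicals for 48 h in serum-free induction medium (0.5% DMSO), 8 half-log concentrations up to 100 uM, duplicate.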

[11] = read-out: Glutamate-cysteine ligase catalytic (GCLC), GCLC (gene 2729); experiment: LTEA_HepaRG_GCLC: Life Technologies and Expression Analysis (LTEA) Assay for Glutamate-cysteine ligase catalytic (GCLC) using HepaRG (AID 2283498)
Method in brief: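 Expression by TaqMan qRT-PCR, normalized to three housekeeping genes (ACTB, GAPDH, POLR2A), with up- or down-regulation fitted against DMSO. HepaRG cells dosed in duplicate for 48 h with 8 half-log concentrations up to 100 uM, vehicle 0.5% DMSO.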

[12] = read-out: growth arrest and DNA damage 45 (GADD45G), GADD45G (gene 10912); experiment: LTEA_HepaRG_GADD45G: Life Technologies and Expression Analysis (LTEA) Assay for growth arrest and DNA damage 45 (GADD45G) using HepaRG (AID 2283499)
Method in brief: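 Gain or loss of GADD45G mRNA, quantified by TaqMan qRT-PCR against three housekeeping genes, is fitted in both directions relative to 0.5% DMSO. Human HepaRG cultures receive test chemical for 48 h at up to 100 uM.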

[13] = read-out: Glutamate-cysteine ligase regulatory (GCLM), GCLM (gene 2730); experiment: LTEA_HepaRG_GCLM: Life Technologies and Expression Analysis (LTEA) Assay for Glutamate-cysteine ligase regulatory (GCLM) using HepaRG (AID 2283500)
Method in brief: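 GCLM expression quantified by qRT-PCR, normalized to three housekeeping genes, after 48 h chemical treatment of HepaRG cells in duplicate at 8 concentrations (top 100 uM, half-log steps, 0.5% DMSO). Changes fitted both directions against vehicle.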

[14] = read-out: Glutathione S-transferase M3 (GSTM3), GSTM3 (gene 2947); experiment: LTEA_HepaRG_GSTM3: Life Technologies and Expression Analysis (LTEA) Assay for Glutathione S-transferase M3 (GSTM3) using HepaRG (AID 2283501)
Method in brief: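 HepaRG, plated 48 h, then serum-free induction medium; test chemical 48 h, duplicate; 100 uM top, half-log x8, 0.5% DMSO. Read-out: GSTM3 mRNA (TaqMan qRT-PCR, Fluidigm array). Bidirectional fit vs DMSO.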

[15] = read-out: Heat shock 70 kDa protein 1 (HSPA1A), gene 3303; experiment: LTEA_HepaRG_HSPA1A: Life Technologies and Expression Analysis (LTEA) Assay for Heat shock 70 kDa protein 1 (HSPA1A) using HepaRG (AID 2283502)
Method in brief: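 HSPA1A expression measured by qRT-PCR with ACTB/GAPDH/POLR2A normalization; curves fitted in both directions relative to DMSO vehicle. Exposure: 48 h in HepaRG cells, duplicate 8-point half-log series from 100 uM, 0.5% DMSO, serum-free induction medium.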

[16] = read-out: Hypoxia-inducible factor 1-alpha (Homo sapiens) (UniProt Q16665); experiment: LTEA_HepaRG_HIF1A: Life Technologies and Expression Analysis (LTEA) Assay for Hypoxia-inducible factor 1 (HIF1A) Trancription factor using HepaRG (AID 2283503)
Method in brief: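 HIF1A transcript level read by qRT-PCR (ACTB, GAPDH, POLR2A normalization) after 48 h chemical exposure of HepaRG cultures. Eight half-log concentrations, top 100 uM, 0.5% DMSO vehicle, duplicates; bidirectional curve fit against DMSO baseline.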

[17] = read-out: 3-Hydroxy-3-Methylglutaryl-CoA Synthase 2 (HMGCS2), HMGCS2 (gene 3158); experiment: LTEA_HepaRG_HMGCS2: Life Technologies and Expression Analysis (LTEA) Assay for 3-Hydroxy-3-Methylglutaryl-CoA Synthase 2 (HMGCS2) using HepaRG (AID 2283504)
Method in brief: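 HepaRG, plated 48 h then switched to serum-free induction media; cmpd 8-pt, max 100 uM, 1/2-log, 0.5% DMSO, n=2, 48 h. HMGCS2 mRNA by Fluidigm TaqMan qRT-PCR, ACTB/GAPDH/POLR2A norm; bidirectional fit vs DMSO.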

Measured: AC50

Chain of Hypoxia-inducible factor 1-alpha (Homo sapiens) (Q16665 whole entry, looked up): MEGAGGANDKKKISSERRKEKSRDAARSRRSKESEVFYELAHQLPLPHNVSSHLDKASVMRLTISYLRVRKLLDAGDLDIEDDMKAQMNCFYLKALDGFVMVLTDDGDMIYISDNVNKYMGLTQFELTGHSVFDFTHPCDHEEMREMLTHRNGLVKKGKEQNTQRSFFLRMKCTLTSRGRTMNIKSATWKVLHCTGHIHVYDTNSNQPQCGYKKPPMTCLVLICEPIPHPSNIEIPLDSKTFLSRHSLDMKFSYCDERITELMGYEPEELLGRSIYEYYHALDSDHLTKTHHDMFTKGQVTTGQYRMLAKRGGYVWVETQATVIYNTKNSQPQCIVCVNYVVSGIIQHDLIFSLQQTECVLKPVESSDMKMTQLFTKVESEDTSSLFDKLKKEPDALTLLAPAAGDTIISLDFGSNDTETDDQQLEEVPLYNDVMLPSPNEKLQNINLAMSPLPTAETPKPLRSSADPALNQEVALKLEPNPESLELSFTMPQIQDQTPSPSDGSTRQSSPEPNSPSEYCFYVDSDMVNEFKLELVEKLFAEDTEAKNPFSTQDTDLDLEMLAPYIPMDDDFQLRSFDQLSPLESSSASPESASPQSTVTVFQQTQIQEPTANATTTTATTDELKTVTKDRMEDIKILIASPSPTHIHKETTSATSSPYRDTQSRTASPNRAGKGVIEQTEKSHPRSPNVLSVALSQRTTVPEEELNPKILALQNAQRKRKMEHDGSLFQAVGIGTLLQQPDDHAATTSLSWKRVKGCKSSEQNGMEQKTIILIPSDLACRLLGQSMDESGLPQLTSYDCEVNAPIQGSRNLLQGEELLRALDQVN
Chain of Cytochrome P450 3A4 (Homo sapiens) (P08684 whole entry, looked up): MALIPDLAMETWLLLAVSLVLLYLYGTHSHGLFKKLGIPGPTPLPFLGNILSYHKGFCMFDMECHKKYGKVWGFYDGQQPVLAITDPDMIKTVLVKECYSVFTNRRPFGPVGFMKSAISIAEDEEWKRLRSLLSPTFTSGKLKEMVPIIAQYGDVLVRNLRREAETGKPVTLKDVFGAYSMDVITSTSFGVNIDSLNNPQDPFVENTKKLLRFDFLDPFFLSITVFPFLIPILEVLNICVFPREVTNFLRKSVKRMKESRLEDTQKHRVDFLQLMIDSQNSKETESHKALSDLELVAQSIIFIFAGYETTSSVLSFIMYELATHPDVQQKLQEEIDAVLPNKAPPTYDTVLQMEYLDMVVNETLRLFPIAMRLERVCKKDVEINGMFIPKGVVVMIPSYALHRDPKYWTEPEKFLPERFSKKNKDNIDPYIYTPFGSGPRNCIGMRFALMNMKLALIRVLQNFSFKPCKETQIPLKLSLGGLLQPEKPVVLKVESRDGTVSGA
Chain of Cytochrome P450 3A7 (Homo sapiens) (P24462 whole entry, looked up): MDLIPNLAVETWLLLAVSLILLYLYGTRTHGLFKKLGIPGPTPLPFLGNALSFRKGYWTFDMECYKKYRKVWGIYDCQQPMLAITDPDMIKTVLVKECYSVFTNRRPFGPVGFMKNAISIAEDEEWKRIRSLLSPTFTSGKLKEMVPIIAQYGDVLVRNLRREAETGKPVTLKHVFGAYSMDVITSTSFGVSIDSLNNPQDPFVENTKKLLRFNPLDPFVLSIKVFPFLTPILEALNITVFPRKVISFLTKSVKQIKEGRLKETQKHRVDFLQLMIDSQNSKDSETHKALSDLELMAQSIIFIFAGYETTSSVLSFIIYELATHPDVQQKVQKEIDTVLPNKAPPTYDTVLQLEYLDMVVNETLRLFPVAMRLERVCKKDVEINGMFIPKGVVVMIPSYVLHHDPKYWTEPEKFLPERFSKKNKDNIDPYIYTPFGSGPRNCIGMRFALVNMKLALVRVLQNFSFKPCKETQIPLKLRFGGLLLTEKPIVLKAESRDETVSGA

C1CNCCN1
inactive: all assays above

Nc1ccc(C(=O)O)cc1
inactive: all assays above

Cc1ccc([N+](=O)[O-])cc1N
active: CYP2E1 (gene 1571) 32.4 µM
inactive: all other assays above
